# Measured values: PubChem BioAssay (Tox21)
# Where “and” joins values, the source holds several entries; their conditions need not be identical. Equal values may be shown once. Results filed as inconclusive are left out. A call without a number means that no potency is given here. Values without a mark were called inactive. Calls of active or inactive are those of the source. The call rests on the fitted dose curve; in most records, active means well fitted activation curve with a large enough effect in the repeat runs; inconclusive means weak or mixed curves; inactive means flat fitted curve, though single readings scatter.
# Test: A CellTox Green Cytotoxicity Assay to monitor cytotoxicity in HEK293 cells - 40 hour (AID 1224871); further: nearly all actives have a fitted effect of over 45% in size
# Conditions: CellTox Green fluorescence; series mostly up to 76.8 µM
# Excerpt: National Center for Advancing Translational Sciences [NCATS]
# NIH Chemical Genomics Center [NCGC]
# U.S. Environmental Protection Agency [EPA]
# National Institutes of Environmental Health Sciences [NIEHS]
# National Toxicology Program [NTP]
# Cell-based models are critical for drug discovery. Determining the natural cytotoxic effects resulting from test compounds is an essential research activity. A CellTox Green Cytotoxicity Assay to monitor cytotoxicity in real time of continues cell culture during 40 hours of the compound treatment was used to screen Tox21 10K library compounds in Hek293 cells. CellTox Green Cytotoxicity Assay is a nonlytic, homogeneous, biofluorescent method to measure cytotoxicity in cell culture after experimental manipulation. The assay system uses a proprietary asymmetric cyanine dye that is excluded from viable cells but preferentially stains the dead cell's DNA. […] Viable cells produce no appreciable increases in fluorescence. Therefore, the fluorescence signal produced by the binding interaction with dead cell DNA is proportional to cytotoxicity.
# The mixture of Hek293 cell suspension and reagents were dispensed at 600cells/6 ul/well in 1536-well tissue culture treated black solid bottom plates using a Multidrop dispenser. After the assay plates were incubated at a 37 C/5% CO2 incubator for 5 hours, 23 nL of compounds dissolved in DMSO, positive and negative controls was transferred to the assay plate by a pintool work station. The plates were incubated at 37 C for 40 hours. The fluorescence intensity were measured at 0h, 8h, 16h, 24h, 32h and 40h time points using ViewLux plate reader during compound treatment.
# Potency means the concentration at half of the fitted maximal effect.
Compound,Potency,cytotoxicity increase
O=C(c1ccc(F)cc1)C1CCN(CCn2c(=O)[nH]c3ccccc3c2=O)CC1,inactive,
[Cl][Au]([Cl])[Cl],21.9 µM (active),
CCc1cc(Cc2cc(CC)cc(C(C)(C)C)c2O)c(O)c(C(C)(C)C)c1,54.9 µM (active),
CCc1oc2ccccc2c1C(=O)c1cc(Br)c(O)c(Br)c1,inactive,
CCN(CC)CCCC(C)Nc1c2ccc(Cl)cc2nc2ccc(OC)cc12 (stereo not given),6.01 µM (active),
O=[N+]([O-])c1ccccc1Nc1ccccc1,inactive,
CCOC(=O)O[C@]1(C(=O)OCCl)CC[C@H]2[C@@H]3CCC4=CC(=O)C=C[C@]4(C)[C@H]3[C@@H](O)C[C@@]21C,inactive,
Cc1cc(O)c2ccccc2c1O,9.52 µM (active),
CC(NN)c1ccccc1 (stereo not given),,-15.6% [at 15.8 µM]
CC(C)(C)c1ccc(C(=O)CCCN2CCC(OC(c3ccccc3)c3ccccc3)CC2)cc1,23.9 µM (active),
N=C1N=C(N)c2cc3ccccc3cc21,54.9 µM (active),
CO[Si](CCCNc1ccccc1)(OC)OC,inactive,
N=C1N=C(N)c2ccccc21,inactive,
CCCC(c1cc(C(C)(C)C)c(O)cc1C)c1cc(C(C)(C)C)c(O)cc1C,49.6 µM (active),
Cc1cccc(S(=O)(=O)O)c1C,inactive,
Cc1ccc2oc(CN(Cc3ccccc3)C(=O)Nc3c(F)cc(F)cc3F)c(-c3ccc(Cl)cc3)c2c1,inactive,
COC(=O)C1=C(C)NC(C)=C(C(=O)OCCc2ccc(N3CCN(C(c4ccccc4)c4ccccc4)CC3)cc2)C1c1cccc([N+](=O)[O-])c1 (stereo not given),inactive,
CCCCCOc1ccccc1/C(=C\SC)n1ccnc1,inactive,
On1ccccc1=S,1.09 µM (active),
CCCCC(CC)COC(=O)c1ccccc1C(=O)O (stereo not given),inactive,

Compound,Potency,cytotoxicity increase
C=CC(=O)OCC(CO)(COC(=O)C=C)COC(=O)C=C,2.76 µM (active) and 9.77 µM (active),
NC(=O)C1(N2CCCCC2)CCN(CCCN2c3ccccc3CCc3ccc(Cl)cc32)CC1,26.8 µM (active),
O=C(N/N=C/c1ccccc1O)c1ccncc1,inactive,
CCCCCCCCCCCCCCCCCC[N+](C)(C)C,21.9 µM (active),
O=C1C=CC(=O)N1c1ccc(Cc2ccc(N3C(=O)C=CC3=O)cc2)cc1,11 µM (active),
COc1cccc(N)c1,inactive,
NC(=O)NS(=O)(=O)c1ccc(N)cc1,inactive,
O=C1C=CC(=O)N1,17.8 µM (active),
CCCCCCCCCCC=O,inactive,
CSc1ccc(C(=O)c2[nH]c(=O)[nH]c2C)cc1,inactive,
CCCCCCCC/C=C/CCCCCCCC1=NCCN1CCO,30.9 µM (active),
CC(C)(C)c1ccc(C(=O)O)cc1,inactive,
OCCCCCCCCCCCCBr,inactive,
CCN(CC)CCNC(=O)c1c(C)[nH]c(/C=C2\C(=O)Nc3ccc(F)cc32)c1C,23.9 µM (active),
CC1=NC(C)OC1C (stereo not given),inactive,
CC(C)(C)NC(=O)[C@@H]1C[C@@H]2CCCC[C@@H]2CN1C[C@@H](O)[C@H](Cc1ccccc1)NC(=O)[C@H](CC(N)=O)NC(=O)c1ccc2ccccc2n1,55.7 µM (active),
CN(C)[C@@H]1C(=O)C(C(N)=O)=C(O)[C@@]2(O)C(=O)C3=C(O)c4c(O)cccc4C[C@H]3C[C@@H]12,inactive,
Cc1cc(CCN2CCN(c3nsc4ccccc34)CC2)cc2c1NC(=O)CC2(C)C,49 µM (active),
CC(C)=CCOc1ccc(/C=C/C(=O)c2ccc(OCC=C(C)C)cc2OCC(=O)O)cc1,inactive,
COc1c(C)c2c(c(O)c1C/C=C(\C)CCC(=O)O)C(=O)OC2,inactive,
